Reference: PubChem BioAssay (NCI)
About 83,000 compounds went through this panel and 20% of them were active in at least one assay; those are over-represented in the sample as a whole.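 Plates (96-well) were seeded with cells, treated with compound at one concentration, and incubated for 48 hours before percent growth was determined.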 Unmarked numbers belong to inactive results. Activity calls are given as the source filed them. Rule for the calls: active = growth percent below 10; inactive = the rest.

Assays:
Assay in all cases: NCI-60 one-dose screen, 48 h (100 = growth as untreated, 0 = no growth, -100 = all killed)
Details in all cases: 10 µM
[1] = test system: NCI-H23 lung
[2] = test system: NCI-H226 lung
[3] = test system: NCI-H322M lung
[4] = test system: HOP-62 NSCLC
[5] = test system: NCI-H460 lung
[6] = test system: HOP-92 NSCLC
[7] = test system: NCI-H522 lung
[8] = test system: A549/ATCC NSCLC
[9] = test system: 786-0 renal
[10] = test system: COLO 205 colon

SMILES	growth [1]	growth [2]	growth [3]	growth [4]	growth [5]	growth [6]	growth [7]	growth [8]	growth [9]	growth [10]
Nc1nnc(-c2c[nH]c3ccc(F)cc23)c(-c2c[nH]c3ncccc23)n1	86.6%	57.9%	61.1%	57.4%	50.3%	81.8%	52.7%	74%	44%	71.8%
Cc1ccc(CSc2nc(-c3ccc(F)cc3)c(C#N)c(=O)[nH]2)cc1	103%	99.1%	98.6%	102%	109%	96.7%	87.1%	89.8%	100%	131%
O=C(c1ccc(O)cc1)C1[C@H](c2ccccc2Br)[C@@H](c2ccccc2)NC12C(=O)Nc1ccc(Br)cc12 (stereo not given in full)	46.4%	36.5%	55.6%	53.2%	31.1%	53.3%	0.143% (active)	34.4%	47.8%	29.7%
CN1CCc2c(sc3ncnc(N/N=C/c4ccc5ccccc5c4)c23)C1	66.1%	86.1%	97%	82%	0.259% (active)	89.2%	83.9%	42.7%	51%	36.3%
[2H]C([2H])([2H])Oc1ccc2ncc(C#Cc3cncc(C(=O)Nc4ccc(CN5CCN(C)CC5)c(C(F)(F)F)c4)c3)n2n1	-80.5% (active)	-65.8% (active)	-98.9% (active)	-41% (active)	2.44% (active)	-66.6% (active)	-40.4% (active)	-33% (active)	-28.6% (active)	-62.2% (active)
CN1C(=O)/C(=C/c2ccc3ncsc3c2)NC1=NC12CC3CC(CC(O)(C3)C1)C2	-21.1% (active)	-1.04% (active)	9.71% (active)	16.7%	9.92% (active)	22.1%	-46.8% (active)	16.7%	11.1%	-37.9% (active)
COC(=O)c1c(C(=O)OC)c2n(c1C)[C@@H]([C@@H](C)[C@H]1CC[C@H]3[C@@H]4CCC5=CC(=O)CC[C@]5(C)[C@H]4CC[C@]13C)SC2	25%	15.7%	72.8%	64.1%	25.1%	26.3%	23.1%	37.1%	73.4%	16%
O=c1[nH]c2ccccc2cc1CSc1ccc(Nc2nccc(-c3ccc(Cl)cc3)n2)cc1	-26.6% (active)	-70.5% (active)	0.401% (active)	-68% (active)	-59.6% (active)	-68.1% (active)	2.64% (active)	-39.7% (active)	-80.1% (active)	-16% (active)
Cc1ccc(/C(CSc2nnc(-c3c[nH]c4ccccc34)n2-c2ccccc2)=N/O)cc1	53.3%	-41.1% (active)	-42.4% (active)	-56.6% (active)	1.99% (active)	-5.5% (active)	23.8%	18.4%	2.17% (active)	12.4%
O=C(c1ccc(O)cc1)C1[C@H](c2ccc(Br)cc2)[C@@H](c2ccccc2)NC12C(=O)Nc1ccc(Br)cc12 (stereo not given in full)	-54.4% (active)	-34.5% (active)	10.4%	-36.2% (active)	6.63% (active)	-21.3% (active)	-41.6% (active)	13.4%	-5.43% (active)	-85.2% (active)
COc1cc(/C=C/C(=O)c2ccc(NC(=O)CN3C(=O)NC(C)(c4ccccc4)C3=O)cc2)cc(OC)c1OC (stereo not given)	15.6%	1.44% (active)	56.5%	33.3%	2.48% (active)	85%	32.8%	18.5%	27.5%	11.9%
COc1ccc(/C=C/C(=O)c2ccc(S(=O)(=O)NCCNc3nc(Nc4ccc(F)cc4)nc(N(C)C)n3)cc2)cc1	44.8%	21.7%	55.3%	51.2%	15.1%	-15.9% (active)	57.3%	50.1%	13.5%	49.2%
CC1(C)CC[C@]23CC[C@]4(C)[C@H](CC[C@@H]5[C@@]6(C)CC[C@H](N)C(C)(C)[C@@H]6CC[C@]54C)[C@H]2[C@H]1OC3=O	-94.7% (active)	-90% (active)	-99.5% (active)	-77.2% (active)	-13.9% (active)	-65.5% (active)	-85.5% (active)	-88.9% (active)	-94.8% (active)	-69.5% (active)
COc1ccc(N(C)c2cc(C#N)nc3ccccc23)cc1N	9.56% (active)	25.4%	47.9%	36.2%	0.907% (active)	58.1%	-25.9% (active)	17.8%	22.6%	-76.8% (active)
CC(C)C1=C[C@@]23CC[C@@H]4[C@](C)(CCC[C@]4(C)C(=O)NCc4ccccc4)[C@H]2C[C@@H]1[C@H]1C(=O)OC(=O)[C@H]13	23%	76.1%	102%	57.2%	17.6%	64.7%	17%	33.7%	70.5%	79.6%
COc1ccsc1/C=N/NC(=O)c1[nH]c2ccc(Br)cc2c1-c1ccccc1	9.07% (active)	17.2%	34.3%	26.3%	0.114% (active)	-5.64% (active)	-34.4% (active)	11.7%	1.8% (active)	-32.4% (active)
COc1ccc(C(=O)/C=C/c2cc(C(F)(F)F)cc(C(F)(F)F)c2)cc1S(N)(=O)=O	-86.1% (active)	-69.7% (active)	-73.8% (active)	-44.7% (active)	-24% (active)	-37.9% (active)	-67.7% (active)	-11.7% (active)	-69.2% (active)	-66.1% (active)
N#Cc1c(NC(=O)c2cccc(C(F)(F)F)c2)sc2c1CCC(O)=C2	22.3%	54.7%	49.2%	55%	30.3%	11.2%	11.2%	35.7%	62.1%	90.2%
COc1ccc2[nH]c(=O)c(CSc3nccc(-c4ccc(Cl)cc4)n3)cc2c1	33.9%	-26.1% (active)	44.9%	32.9%	9.38% (active)	4.58% (active)	-32.2% (active)	2.57% (active)	-28.6% (active)	20.5%
N#Cc1c(-c2ccc(F)cc2)nc(SCc2ccc(F)cc2)nc1N1CCOCC1	71.8%	48.4%	78.4%	24.3%	73.9%	34.3%	55%	69%	24.7%	97.7%
COc1ccc2nc(Cl)c(-c3cc(-c4ccccc4)nc(=O)[nH]3)cc2c1	57.9%	60.8%	78.1%	69.9%	18%	55.2%	66.9%	77.4%	57.8%	92.9%
C=C(c1ccc(OC)c(N)c1)c1cc(C)nc2ccccc12	12.3%	22.8%	37.8%	30.9%	-4.48% (active)	53.8%	-29.4% (active)	19.9%	22.6%	-79.8% (active)
O=C(c1ccc(Cl)cc1)C1[C@H](c2ccccc2Br)[C@@H](c2ccccc2)NC12C(=O)Nc1ccc(Cl)cc12 (stereo not given in full)	-22.3% (active)	18.9%	44.7%	38.9%	-13.5% (active)	23%	3.07% (active)	19.8%	17.6%	8.59% (active)
O=C(/C=C/Nc1ccccc1)c1ccc2c(c1)Nc1ccccc1S2	70%	43.5%	75.7%	53.5%	62.5%	98.7%	61.4%	87.7%	87.2%	100%
COc1ccc(NC(=O)Cn2c(/C=C/c3ccc(N(C)C)cc3)nc3ccccc3c2=O)cc1	49.8%	-15.2% (active)	46.4%	39.3%	19.5%	-2.51% (active)	44.1%	15.2%	7.97% (active)	47%
N#Cc1c(NC(=O)c2ccc(C(F)(F)F)cc2)sc2c1CCC(O)=C2	23.9%	46.9%	46.1%	26.3%	14.6%	38.7%	1.61% (active)	34.7%	53.3%	60.9%
